Common to all, as to assay: DAPPL (digital affinity profiling via proximity ligation, sequencing); 10 mM Tris-HCl pH 7.5, 50 mM NaCl, 1 mM DTT, 4% glycerol, room temperature, 30 min; GST-TFs on glutathione beads, 16-mer random dsDNA library, 0.1% formaldehyde crosslink after washing; high values mean tight binding
One assay concerns the target T1, FLI1 (Homo sapiens, UniProt Q01543 1-452).
T1 sequence: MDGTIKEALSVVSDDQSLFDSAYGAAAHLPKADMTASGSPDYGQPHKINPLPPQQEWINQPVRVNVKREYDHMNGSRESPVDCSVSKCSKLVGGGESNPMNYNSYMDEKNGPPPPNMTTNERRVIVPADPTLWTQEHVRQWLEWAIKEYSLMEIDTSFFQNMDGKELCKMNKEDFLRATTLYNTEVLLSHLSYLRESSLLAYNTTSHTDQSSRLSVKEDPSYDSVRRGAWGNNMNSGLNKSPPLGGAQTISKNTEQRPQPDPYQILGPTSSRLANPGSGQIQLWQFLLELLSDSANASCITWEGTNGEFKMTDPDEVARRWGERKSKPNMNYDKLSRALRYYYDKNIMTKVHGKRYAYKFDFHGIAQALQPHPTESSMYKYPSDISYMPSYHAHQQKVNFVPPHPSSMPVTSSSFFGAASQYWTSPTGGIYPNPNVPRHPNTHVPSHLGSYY
Conditions: protein: recombinant; tags: N-terminal GST; dsDNA, one strand shown. The essentials: (§1)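 Yeast served to express human transcription factors as GST fusions, which were then captured on glutathione beads and labelled with DNA barcodes. Pooled with a tag-only sample, they were incubated with 200 nmole of a 16-mer random double-stranded DNA library for 30 min at room temperature in Tris/NaCl/DTT/glycerol buffer, washed, crosslinked with 0.1% formaldehyde, ligated by proximity, amplified by PCR and sequenced. Dividing each hexamer's read frequency for a factor by its frequency for the tag-only sample gives the binding signal.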

The target of a further assay is T2, ELK1 (Homo sapiens, UniProt P19419 1-428).
T2 sequence: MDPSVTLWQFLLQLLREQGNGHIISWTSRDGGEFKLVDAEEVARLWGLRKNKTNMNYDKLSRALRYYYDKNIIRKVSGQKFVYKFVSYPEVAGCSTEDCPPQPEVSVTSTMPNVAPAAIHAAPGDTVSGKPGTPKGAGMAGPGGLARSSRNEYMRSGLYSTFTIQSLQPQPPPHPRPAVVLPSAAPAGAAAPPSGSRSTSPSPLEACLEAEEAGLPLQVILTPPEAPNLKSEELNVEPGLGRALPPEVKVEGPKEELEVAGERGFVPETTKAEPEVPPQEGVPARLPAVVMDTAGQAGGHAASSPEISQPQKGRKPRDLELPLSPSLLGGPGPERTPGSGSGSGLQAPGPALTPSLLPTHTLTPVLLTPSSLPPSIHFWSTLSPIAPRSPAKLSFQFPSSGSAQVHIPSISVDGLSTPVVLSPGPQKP
The settings on record: protein: recombinant; tags: N-terminal GST; dsDNA, one strand shown. In short, it runs like this:
as §1

The target of a further assay is T3, GABPA (Homo sapiens, UniProt Q06546 1-454).
T3 sequence: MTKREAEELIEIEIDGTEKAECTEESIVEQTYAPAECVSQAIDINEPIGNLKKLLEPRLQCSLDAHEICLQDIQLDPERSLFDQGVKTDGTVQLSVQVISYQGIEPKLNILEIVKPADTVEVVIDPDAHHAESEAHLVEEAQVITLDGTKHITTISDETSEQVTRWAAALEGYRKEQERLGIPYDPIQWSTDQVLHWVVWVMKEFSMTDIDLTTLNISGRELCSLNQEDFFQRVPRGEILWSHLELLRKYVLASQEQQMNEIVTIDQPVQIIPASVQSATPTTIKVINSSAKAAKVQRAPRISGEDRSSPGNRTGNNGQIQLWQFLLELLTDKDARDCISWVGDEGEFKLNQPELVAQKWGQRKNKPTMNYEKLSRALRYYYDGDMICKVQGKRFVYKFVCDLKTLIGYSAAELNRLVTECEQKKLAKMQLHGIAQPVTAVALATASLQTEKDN
The settings on record: protein: recombinant; tags: N-terminal GST; dsDNA, one strand shown. In short, it runs like this: as §1

Another assay concerns the target T4, ERG (Homo sapiens, UniProt P11308 1-479).
T4 sequence: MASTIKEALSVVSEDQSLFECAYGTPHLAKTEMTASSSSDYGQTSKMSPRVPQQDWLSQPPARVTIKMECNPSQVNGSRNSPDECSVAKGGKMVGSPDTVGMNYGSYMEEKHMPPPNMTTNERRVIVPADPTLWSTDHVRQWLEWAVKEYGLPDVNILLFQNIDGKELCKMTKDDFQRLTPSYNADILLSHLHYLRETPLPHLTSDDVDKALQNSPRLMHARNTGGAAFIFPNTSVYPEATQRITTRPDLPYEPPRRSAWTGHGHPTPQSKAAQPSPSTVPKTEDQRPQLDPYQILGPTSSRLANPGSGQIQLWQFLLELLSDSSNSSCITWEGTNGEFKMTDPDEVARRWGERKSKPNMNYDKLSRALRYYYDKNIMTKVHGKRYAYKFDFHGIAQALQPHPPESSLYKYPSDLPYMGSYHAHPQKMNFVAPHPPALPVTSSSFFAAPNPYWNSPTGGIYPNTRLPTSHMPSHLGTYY
The settings on record: protein: recombinant; tags: N-terminal GST; dsDNA, one strand shown. In short, it runs like this:
as §1

The target in the next assay is ELF1 (Homo sapiens, UniProt P32519 1-619). The settings on record: protein: recombinant; tags: N-terminal GST; dsDNA, one strand shown. In short, it runs like this: as §1
Another assay addresses T5, EHF (Homo sapiens, UniProt Q9NZC4 1-300).
T5 sequence: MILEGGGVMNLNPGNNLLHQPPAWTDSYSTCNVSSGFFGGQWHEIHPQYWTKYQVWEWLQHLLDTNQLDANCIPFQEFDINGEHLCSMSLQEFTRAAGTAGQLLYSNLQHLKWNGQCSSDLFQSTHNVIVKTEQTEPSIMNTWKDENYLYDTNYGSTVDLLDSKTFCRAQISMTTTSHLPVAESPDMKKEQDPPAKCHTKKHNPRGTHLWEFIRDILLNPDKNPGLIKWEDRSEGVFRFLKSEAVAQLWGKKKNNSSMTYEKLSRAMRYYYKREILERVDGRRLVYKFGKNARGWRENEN
Conditions: protein: recombinant; tags: N-terminal GST; dsDNA, one strand shown. The essentials: as §1

The next assay has as its target SPI1 (Homo sapiens, UniProt P17947 1-270). The settings on record: protein: recombinant; tags: N-terminal GST; dsDNA, one strand shown. The essentials:
as §1

In another assay the target is SPIB (Homo sapiens, UniProt Q01892 1-262). The settings on record: protein: recombinant; tags: N-terminal GST; dsDNA, one strand shown. The essentials:
as §1

For another assay, the target named is T6, ELK3 (Homo sapiens, UniProt P41970 1-407).
T6 sequence: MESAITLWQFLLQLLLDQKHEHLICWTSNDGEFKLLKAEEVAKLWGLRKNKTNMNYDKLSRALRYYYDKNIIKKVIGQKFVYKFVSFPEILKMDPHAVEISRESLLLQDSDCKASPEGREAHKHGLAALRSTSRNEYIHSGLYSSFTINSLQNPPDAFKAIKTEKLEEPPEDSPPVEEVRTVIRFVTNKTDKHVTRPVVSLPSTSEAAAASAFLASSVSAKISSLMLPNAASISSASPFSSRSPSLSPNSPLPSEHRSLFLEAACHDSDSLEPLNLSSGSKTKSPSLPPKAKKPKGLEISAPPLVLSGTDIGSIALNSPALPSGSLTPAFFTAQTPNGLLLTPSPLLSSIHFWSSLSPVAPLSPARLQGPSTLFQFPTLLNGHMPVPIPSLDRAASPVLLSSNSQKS
The settings on record: protein: recombinant; tags: N-terminal GST; dsDNA, one strand shown. The essentials: as §1

Another assay concerns the target T7, FEV (Homo sapiens, UniProt Q99581 1-238).
T7 sequence: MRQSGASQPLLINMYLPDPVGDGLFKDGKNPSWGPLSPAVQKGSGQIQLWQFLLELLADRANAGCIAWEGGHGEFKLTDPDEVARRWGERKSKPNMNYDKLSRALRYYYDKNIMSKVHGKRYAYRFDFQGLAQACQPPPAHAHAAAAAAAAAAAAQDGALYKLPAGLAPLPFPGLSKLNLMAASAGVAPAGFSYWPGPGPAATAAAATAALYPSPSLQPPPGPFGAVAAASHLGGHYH
Conditions: protein: recombinant; tags: N-terminal GST; dsDNA, one strand shown. In short, it runs like this:
as §1

A further assay addresses ETV5 (Homo sapiens, UniProt P41161 1-510). The settings on record: protein: recombinant; tags: N-terminal GST; dsDNA, one strand shown. The essentials: as §1
The target in a further assay is HSF1 (Homo sapiens, UniProt Q00613 1-529). Conditions: protein: recombinant; tags: N-terminal GST; chain copies: 3; dsDNA, one strand shown. The essentials:
as §1

The target in a further assay is T8, SPIC (Homo sapiens, UniProt Q8N5J4 1-248).
T8 sequence: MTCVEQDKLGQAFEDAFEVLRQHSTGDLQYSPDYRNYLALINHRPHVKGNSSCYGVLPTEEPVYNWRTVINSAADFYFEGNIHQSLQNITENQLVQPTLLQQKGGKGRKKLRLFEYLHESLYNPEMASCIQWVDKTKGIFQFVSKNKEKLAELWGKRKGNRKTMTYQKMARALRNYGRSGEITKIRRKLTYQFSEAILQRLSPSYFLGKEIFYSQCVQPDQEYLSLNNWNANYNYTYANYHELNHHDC
Conditions: protein: recombinant; tags: N-terminal GST; dsDNA, one strand shown. The essentials:
as §1

A further assay addresses ELF4 (Homo sapiens, UniProt Q99607 1-663). Conditions: protein: recombinant; tags: N-terminal GST; dsDNA, one strand shown. The essentials:
as §1

In the next assay the target is T9, ELK4 (Homo sapiens, UniProt P28324-2 1-405).
T9 sequence: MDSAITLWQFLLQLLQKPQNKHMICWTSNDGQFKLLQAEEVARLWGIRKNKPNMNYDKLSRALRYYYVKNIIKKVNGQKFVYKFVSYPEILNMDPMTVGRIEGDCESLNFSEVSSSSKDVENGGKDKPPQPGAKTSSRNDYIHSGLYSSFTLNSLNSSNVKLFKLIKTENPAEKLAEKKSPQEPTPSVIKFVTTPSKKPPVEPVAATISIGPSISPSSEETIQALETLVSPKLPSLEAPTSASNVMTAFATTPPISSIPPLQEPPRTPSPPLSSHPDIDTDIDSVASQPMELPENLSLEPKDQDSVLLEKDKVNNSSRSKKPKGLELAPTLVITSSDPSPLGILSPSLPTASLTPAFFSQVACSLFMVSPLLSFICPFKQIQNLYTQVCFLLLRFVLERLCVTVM
Conditions: protein: recombinant; tags: N-terminal GST; dsDNA, one strand shown. The essentials:
as §1

The next assay deals with T10, ETV2 (Homo sapiens, UniProt O00321 1-342).
T10 sequence: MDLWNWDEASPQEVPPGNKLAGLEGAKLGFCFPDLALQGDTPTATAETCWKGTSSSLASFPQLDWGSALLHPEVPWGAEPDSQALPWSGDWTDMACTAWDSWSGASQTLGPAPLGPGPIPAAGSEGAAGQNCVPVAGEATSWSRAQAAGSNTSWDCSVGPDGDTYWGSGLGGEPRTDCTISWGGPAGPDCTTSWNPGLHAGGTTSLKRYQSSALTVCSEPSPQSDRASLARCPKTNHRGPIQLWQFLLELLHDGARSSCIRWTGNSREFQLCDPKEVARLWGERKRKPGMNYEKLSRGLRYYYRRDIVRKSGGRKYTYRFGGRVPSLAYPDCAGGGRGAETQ
The settings on record: protein: recombinant; tags: N-terminal GST; dsDNA, one strand shown. The essentials: as §1

The target in a further assay is T11, ELF3 (Homo sapiens, UniProt P78545 1-371).
T11 sequence: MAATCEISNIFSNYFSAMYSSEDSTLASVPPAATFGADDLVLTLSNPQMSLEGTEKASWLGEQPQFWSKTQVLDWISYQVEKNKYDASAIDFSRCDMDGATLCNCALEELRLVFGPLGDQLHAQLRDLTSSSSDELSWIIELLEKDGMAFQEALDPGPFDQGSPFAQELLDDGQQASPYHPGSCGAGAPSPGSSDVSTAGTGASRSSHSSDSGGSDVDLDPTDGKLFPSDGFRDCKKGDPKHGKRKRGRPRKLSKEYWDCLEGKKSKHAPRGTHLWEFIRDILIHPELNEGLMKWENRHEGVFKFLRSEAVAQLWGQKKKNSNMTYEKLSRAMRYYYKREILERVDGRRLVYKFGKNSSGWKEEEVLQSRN
Conditions: protein: recombinant; tags: N-terminal GST; dsDNA, one strand shown. The essentials: as §1

The next assay has as its target CRX (Homo sapiens, UniProt O43186 1-299). The settings on record: protein: recombinant; tags: N-terminal GST; dsDNA, one strand shown. In short, it runs like this:
as §1

The target in another assay is ETV1 (Homo sapiens, UniProt P50549 1-477). The settings on record: protein: recombinant; tags: N-terminal GST; dsDNA, one strand shown. The essentials:
as §1

Results on one sequence are retold here after publication PMC7862700, “An all-to-all approach to the identification of sequence-specific readers for epigenetic DNA modifications on cytosine”.

Sequence of SPIB (Q01892 whole entry): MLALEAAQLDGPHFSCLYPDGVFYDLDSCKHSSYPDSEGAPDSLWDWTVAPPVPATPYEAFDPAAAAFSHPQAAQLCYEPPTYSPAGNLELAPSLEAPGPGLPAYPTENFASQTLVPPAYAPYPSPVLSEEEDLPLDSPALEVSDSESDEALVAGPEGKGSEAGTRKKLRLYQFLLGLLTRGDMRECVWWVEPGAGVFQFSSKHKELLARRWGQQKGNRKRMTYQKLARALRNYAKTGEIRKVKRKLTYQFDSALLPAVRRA
Sequence of HSF1 (Q00613 whole entry): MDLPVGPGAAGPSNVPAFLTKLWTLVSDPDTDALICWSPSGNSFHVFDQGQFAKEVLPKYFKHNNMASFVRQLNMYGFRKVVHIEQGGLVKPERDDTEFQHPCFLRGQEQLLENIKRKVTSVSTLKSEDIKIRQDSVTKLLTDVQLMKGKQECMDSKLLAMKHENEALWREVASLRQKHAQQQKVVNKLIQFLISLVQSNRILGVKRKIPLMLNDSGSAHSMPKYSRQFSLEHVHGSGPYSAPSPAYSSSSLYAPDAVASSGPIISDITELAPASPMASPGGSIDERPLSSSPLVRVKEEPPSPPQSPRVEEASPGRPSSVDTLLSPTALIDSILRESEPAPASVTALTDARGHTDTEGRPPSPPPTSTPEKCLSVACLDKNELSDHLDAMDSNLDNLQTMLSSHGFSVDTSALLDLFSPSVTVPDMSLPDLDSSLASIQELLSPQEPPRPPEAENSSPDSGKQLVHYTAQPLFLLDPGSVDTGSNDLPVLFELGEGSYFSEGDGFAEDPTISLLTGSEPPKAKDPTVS
Sequence of ELF4 (Q99607 whole entry): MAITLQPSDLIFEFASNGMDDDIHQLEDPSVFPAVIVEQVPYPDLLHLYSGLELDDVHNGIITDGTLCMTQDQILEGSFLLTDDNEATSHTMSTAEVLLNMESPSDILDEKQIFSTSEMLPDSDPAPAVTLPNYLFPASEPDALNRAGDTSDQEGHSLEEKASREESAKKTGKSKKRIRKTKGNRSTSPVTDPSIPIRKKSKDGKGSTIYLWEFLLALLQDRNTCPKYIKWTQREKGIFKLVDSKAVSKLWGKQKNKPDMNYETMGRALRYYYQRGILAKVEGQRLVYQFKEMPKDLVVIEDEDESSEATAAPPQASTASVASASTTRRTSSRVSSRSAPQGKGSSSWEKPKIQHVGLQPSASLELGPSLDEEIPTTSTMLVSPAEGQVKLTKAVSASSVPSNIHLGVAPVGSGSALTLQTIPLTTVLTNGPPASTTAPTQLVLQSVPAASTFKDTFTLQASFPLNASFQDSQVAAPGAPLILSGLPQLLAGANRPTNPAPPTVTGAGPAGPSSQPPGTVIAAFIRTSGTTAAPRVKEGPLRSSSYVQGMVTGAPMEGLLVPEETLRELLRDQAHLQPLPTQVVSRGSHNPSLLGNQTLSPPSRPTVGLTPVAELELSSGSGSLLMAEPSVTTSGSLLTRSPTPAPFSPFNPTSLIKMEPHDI
Sequence of ETV1 (P50549 whole entry): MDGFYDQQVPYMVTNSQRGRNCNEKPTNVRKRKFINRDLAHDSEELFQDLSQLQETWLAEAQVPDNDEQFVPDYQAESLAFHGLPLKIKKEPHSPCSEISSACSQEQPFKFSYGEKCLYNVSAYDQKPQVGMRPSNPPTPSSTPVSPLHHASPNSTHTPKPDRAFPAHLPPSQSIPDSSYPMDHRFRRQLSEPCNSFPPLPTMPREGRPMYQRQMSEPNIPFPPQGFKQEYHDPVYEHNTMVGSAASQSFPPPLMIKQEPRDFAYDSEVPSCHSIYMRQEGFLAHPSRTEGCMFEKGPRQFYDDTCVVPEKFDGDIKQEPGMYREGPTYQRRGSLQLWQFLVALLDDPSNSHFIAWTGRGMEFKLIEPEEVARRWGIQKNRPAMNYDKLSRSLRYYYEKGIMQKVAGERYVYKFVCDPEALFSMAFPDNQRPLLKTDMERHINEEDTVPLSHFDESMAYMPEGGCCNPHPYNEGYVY
Sequence of ELF1 (P32519 whole entry): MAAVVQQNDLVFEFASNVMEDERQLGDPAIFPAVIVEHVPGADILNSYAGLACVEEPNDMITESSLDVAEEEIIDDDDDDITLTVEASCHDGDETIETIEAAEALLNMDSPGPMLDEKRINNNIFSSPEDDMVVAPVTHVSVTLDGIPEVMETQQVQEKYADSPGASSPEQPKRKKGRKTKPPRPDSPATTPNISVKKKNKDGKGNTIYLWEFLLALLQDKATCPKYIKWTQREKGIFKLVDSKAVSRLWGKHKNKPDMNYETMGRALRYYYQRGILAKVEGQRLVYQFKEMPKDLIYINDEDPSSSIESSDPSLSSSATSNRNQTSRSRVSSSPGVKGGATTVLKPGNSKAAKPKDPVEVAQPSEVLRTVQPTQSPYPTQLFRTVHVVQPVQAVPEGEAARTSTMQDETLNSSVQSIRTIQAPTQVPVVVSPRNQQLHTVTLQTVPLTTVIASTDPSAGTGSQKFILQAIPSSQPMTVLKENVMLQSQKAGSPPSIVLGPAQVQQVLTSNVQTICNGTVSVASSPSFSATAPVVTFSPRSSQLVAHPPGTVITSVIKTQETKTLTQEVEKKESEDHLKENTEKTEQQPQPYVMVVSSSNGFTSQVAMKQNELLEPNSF
Sequence of ETV5 (P41161 whole entry): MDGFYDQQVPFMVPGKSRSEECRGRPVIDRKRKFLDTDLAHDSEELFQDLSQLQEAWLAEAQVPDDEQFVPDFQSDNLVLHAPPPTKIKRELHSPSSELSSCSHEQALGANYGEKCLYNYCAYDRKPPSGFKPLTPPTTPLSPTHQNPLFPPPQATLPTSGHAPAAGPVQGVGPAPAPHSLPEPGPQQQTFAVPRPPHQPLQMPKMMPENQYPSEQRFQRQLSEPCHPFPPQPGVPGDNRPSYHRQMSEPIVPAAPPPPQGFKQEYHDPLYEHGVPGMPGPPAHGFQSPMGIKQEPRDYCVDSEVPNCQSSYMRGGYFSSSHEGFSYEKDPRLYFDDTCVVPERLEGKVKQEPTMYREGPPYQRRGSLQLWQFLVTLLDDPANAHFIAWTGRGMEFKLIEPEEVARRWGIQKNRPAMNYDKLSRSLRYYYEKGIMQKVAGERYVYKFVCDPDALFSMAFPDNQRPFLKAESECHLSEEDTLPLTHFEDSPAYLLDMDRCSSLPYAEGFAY
Sequence of CRX (O43186 whole entry): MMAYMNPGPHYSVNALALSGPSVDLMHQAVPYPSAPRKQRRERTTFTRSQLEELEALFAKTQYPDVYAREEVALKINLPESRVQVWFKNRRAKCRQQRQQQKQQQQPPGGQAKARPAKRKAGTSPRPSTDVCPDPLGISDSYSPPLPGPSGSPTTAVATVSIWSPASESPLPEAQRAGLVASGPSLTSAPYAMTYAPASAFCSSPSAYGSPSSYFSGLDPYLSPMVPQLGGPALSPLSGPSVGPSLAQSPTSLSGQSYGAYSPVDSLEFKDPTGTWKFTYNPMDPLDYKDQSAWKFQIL

For ATTCTT, the binding signal with FLI1 is 1.48 fold enrichment (6-mer frequency, TF over GST control); with ELK1, 1.44 fold enrichment (6-mer frequency, TF over GST control); with GABPA it was 1.49 fold enrichment (6-mer frequency, TF over GST control); with ERG it was 1.5 fold enrichment (6-mer frequency, TF over GST control); in the assay with ELF1 it was 1.51 fold enrichment (6-mer frequency, TF over GST control); in the assay with EHF it was 1.45 fold enrichment (6-mer frequency, TF over GST control). In addition, the binding signal is 1.44 fold enrichment (6-mer frequency, TF over GST control) with SPI1; 1.56 fold enrichment (6-mer frequency, TF over GST control) in the assay with SPIB; 1.61 fold enrichment (6-mer frequency, TF over GST control) with ELK3; 1.4 fold enrichment (6-mer frequency, TF over GST control) with FEV; 1.4 fold enrichment (6-mer frequency, TF over GST control) with ETV5; 1.99 fold enrichment (6-mer frequency, TF over GST control) in the assay with HSF1. The binding signal with SPIC was 1.56 fold enrichment (6-mer frequency, TF over GST control); in the assay with ELF4, 1.47 fold enrichment (6-mer frequency, TF over GST control); with ELK4, 1.51 fold enrichment (6-mer frequency, TF over GST control); with ETV2 it was 1.37 fold enrichment (6-mer frequency, TF over GST control); with ELF3 it was 1.45 fold enrichment (6-mer frequency, TF over GST control); with CRX it was 1.77 fold enrichment (6-mer frequency, TF over GST control). In addition, in the assay with ETV1, the binding signal is 1.56 fold enrichment (6-mer frequency, TF over GST control).
